Most compounds without a hit are left out; they make up all but 2.4% or so of the library.
Pol kappa inh: inhibitors of human DNA polymerase kappa; Potency, µM (top dose mostly 107 µM), usual class: inhibitors; 0.53% of 400,000 active; purified Pol kappa, fluorescent DNA synthesis assay, 10 min
Target sequence (Q9UBT6 whole entry, looked up): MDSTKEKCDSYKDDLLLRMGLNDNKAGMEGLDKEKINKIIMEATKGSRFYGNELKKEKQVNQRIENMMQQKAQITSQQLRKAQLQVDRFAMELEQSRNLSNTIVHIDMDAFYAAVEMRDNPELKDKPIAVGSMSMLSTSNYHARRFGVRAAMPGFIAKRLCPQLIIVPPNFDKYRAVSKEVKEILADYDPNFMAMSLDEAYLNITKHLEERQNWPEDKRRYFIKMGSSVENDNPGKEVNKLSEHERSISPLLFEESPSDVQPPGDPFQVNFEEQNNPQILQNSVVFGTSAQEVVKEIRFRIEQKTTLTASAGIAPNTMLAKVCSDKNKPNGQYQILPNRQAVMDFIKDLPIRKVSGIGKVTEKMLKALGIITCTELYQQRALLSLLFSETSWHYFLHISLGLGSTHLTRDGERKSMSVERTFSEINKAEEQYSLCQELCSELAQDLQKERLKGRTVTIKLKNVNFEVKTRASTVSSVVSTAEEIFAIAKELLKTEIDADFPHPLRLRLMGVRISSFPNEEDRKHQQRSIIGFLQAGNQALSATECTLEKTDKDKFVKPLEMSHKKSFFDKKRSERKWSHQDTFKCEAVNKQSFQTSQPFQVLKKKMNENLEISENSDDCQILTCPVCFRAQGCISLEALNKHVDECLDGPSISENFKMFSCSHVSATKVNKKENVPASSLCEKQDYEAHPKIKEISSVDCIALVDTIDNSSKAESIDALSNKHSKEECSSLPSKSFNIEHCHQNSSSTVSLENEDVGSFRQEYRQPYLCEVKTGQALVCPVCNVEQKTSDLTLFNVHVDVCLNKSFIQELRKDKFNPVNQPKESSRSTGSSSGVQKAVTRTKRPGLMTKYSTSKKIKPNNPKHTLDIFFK
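Enzyme at 10 nM met test compounds for 15 min at room temperature. Substrate addition (50 nM final) began the reaction, which was monitored by fluorescence at 0 and 10 min.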
Pol beta inh: blocks human DNA polymerase beta activity; P06746; Pol beta primer extension/strand displacement, fluorescence kinetic; Potency, µM (doses to about 114 µM), hits mostly inhibitors; 1.3% of 340,000 active; AID 485314
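Kinetic readout of DNA synthesis with strand displacement by Pol beta. Compound and 10 nM enzyme sit 15 min at room temperature; 50 nM substrate starts the reaction, read immediately and at 10 min.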
POLI inh: DNA polymerase iota (human) inhibition | Pol iota fluorescent replication assay, 10 min | Potency, µM (highest dose often 115 µM), actives largely listed as inhibitors | 1% of 390,000 active | AID 588590
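Pol iota at 10 nM preincubated 15 min with compounds at room temperature; reaction started with fluorescent substrate, 50 nM final. Fluorescence read kinetically at 0 and 10 min; buffer-only wells as negative control.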
POLH inh: inhibitors of human DNA polymerase eta. Potency, µM (titrated, usually from 114 µM), most hits filed as inhibitors. recombinant Pol eta, fluorescent DNA replication assay. AID 588591. 1.2% of 390,000 active
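Pol eta at 10 nM preincubated with compounds 15 min at room temperature; reaction started with fluorescent substrate (50 nM final) and read kinetically at 0 and 10 min.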
WRN helicase inh: blocks human WRN helicase; Q14191; WRN helicase unwinding, fluorescent forked duplex, kinetic; Potency, µM (top dose mostly 114 µM), actives largely listed as inhibitors; 0.46% of 360,000 active; further: nearly all actives have a fitted effect of over 55% in size
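WRN at 20 nM final preincubated with compound 15 min at room temperature; reaction started with 100 nM fluorophore/quencher forked duplex oligonucleotide and 2 mM ATP final. Unwinding followed kinetically by red fluorescence (ex 525, em 598 nm).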
FEN1 inh-1: inhibitors of human flap endonuclease 1; P39748; Recombinant FEN1 flap cleavage, fluorescence, 15 min; Potency, µM (top dose mostly 114 µM), usual class: inhibitors; 0.35% of 390,000 active; AID 588795; further: nearly all actives have a fitted effect of over 65% in size
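Quantitative HTS format: each compound was titrated, incubated with 10 nM nuclease for 15 min at room temperature, then challenged with flap substrate at 50 nM final. Signal change over 15 min gave concentration–effect curves.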
FEN1 inh-2: FEN1 inhibition, cherry-pick retest; shares compounds with FEN1 inh-1; FEN1 flap cleavage, TAMRA/BHQ2 fluorogenic DNA substrate; Potency, µM, actives largely listed as inhibitors; 79% of 880 active; AID 720498; further: nearly all actives have a fitted effect of over 60% in size
Hits are given with their value; [ ] = another dose, or the depositor's remark. The call rests on the fitted dose curve; in most records, active means well fitted curve in the direction sought with a large enough effect; inconclusive means small, poorly fitted or top-dose-only effect, or another doubt; inactive means no such curve, though single readings can be large; an effect the other way counts as inactive or inconclusive.

Results for CCOc1ccc(Br)cc1C1=NN(C(C)=O)C(c2ccc([N+](=O)[O-])s2)O1 (stereo not drawn) ?
Pol kappa inh: inactive; Pol beta inh: 18µM; POLI inh: 50µM; POLH inh: 50µM; WRN helicase inh: inactive[11.6 µM]; FEN1 inh-1: inconclusive; FEN1 inh-2: 6.7

Results for CC(C)C[C@@H](NC(=O)[C@@H](Cc1ccccc1)NC(=O)c1cnccn1)B(O)O ?
Pol kappa inh: inactive[19.4 µM]

What do the screens show for `O=C1c2cccc3cc([N+](=O)[O-])cc(c23)C(=O)N1/N=C/c1ccc(O)cc1O`?
Pol kappa inh: inconclusive; Pol beta inh: 40µM; POLI inh: inconclusive; POLH inh: 50µM; WRN helicase inh: inconclusive; FEN1 inh-1: inconclusive; FEN1 inh-2: 43

What do the screens show for `COc1ccc(CNc2ccnc(-c3ccccc3Cl)n2)c(OC)c1`?
Pol kappa inh: inactive

What do the screens show for `c1ccc2c(NCCc3c[nH]c4ccccc34)c3ccccc3nc2c1`?
Pol kappa inh: inactive; Pol beta inh: 13µM; POLI inh: inconclusive; POLH inh: inconclusive; WRN helicase inh: 25µM; FEN1 inh-1: inconclusive; FEN1 inh-2: 21

Results for CN(C)CCCNc1cc(O)c2ncccc2c1 ?
Pol kappa inh: inactive; POLI inh: 6.3µM; POLH inh: inactive; FEN1 inh-1: inactive; FEN1 inh-2: 38

What do the screens show for `C/C=C/C=C/C(=O)N1CC2(CC(c3cccc(NC(=O)CCCCC)c3)=NO2)C[C@H]1C(N)=O` (stereo partly drawn)?
Pol kappa inh: inactive; Pol beta inh: inactive; POLI inh: inconclusive; POLH inh: inconclusive; WRN helicase inh: inactive; FEN1 inh-1: inactive

What do the screens show for `COc1ccc(N)c2c1C(=O)c1ccccc1C2=O`?
Pol kappa inh: inconclusive; Pol beta inh: inconclusive; POLI inh: inconclusive; POLH inh: inactive; WRN helicase inh: 20µM; FEN1 inh-1: inconclusive; FEN1 inh-2: 76

Results for Cn1c(N)c(C(=O)CSc2nnc(-c3c[nH]c4ccccc34)n2C2CC2)c(=O)[nH]c1=O ?
Pol kappa inh: inactive; POLI inh: 40µM; POLH inh: inconclusive; WRN helicase inh: inconclusive; FEN1 inh-1: 20µM; FEN1 inh-2: 43

Results for Cc1cc(C(=O)O)ccc1-n1c(C)cc(C=C2C(=O)c3ccccc3C2=O)c1C ?
Pol kappa inh: inactive; Pol beta inh: inactive; POLI inh: inconclusive; POLH inh: inconclusive; WRN helicase inh: inactive[11.6 µM]; FEN1 inh-1: inactive

What do the screens show for `Cc1ccc(-c2nn(C)c(=O)c3ccccc23)cc1S(=O)(=O)NCCN1CCOCC1`?
Pol kappa inh: inactive; Pol beta inh: inactive; POLI inh: inconclusive; POLH inh: inconclusive; WRN helicase inh: inactive; FEN1 inh-1: inactive

How did Cc1c(Cl)cccc1N=Cc1ccc([N+](=O)[O-])s1 do in these assays?
Pol kappa inh: inactive; Pol beta inh: inconclusive; POLI inh: 35µM; POLH inh: 89µM; WRN helicase inh: inactive; FEN1 inh-1: 14µM; FEN1 inh-2: 13

Results for CC(C)(C)/C(O)=C/c1nc2cc(Cl)ccc2oc1=O ?
Pol kappa inh: inactive; Pol beta inh: inactive; POLI inh: inactive; POLH inh: inactive; WRN helicase inh: inactive; FEN1 inh-1: 28µM; FEN1 inh-2: 12

What do the screens show for `COc1cc(/C=C2/SC(=S)N(Cc3ccccc3)C2=O)ccc1O`?
Pol kappa inh: inconclusive; Pol beta inh: 10µM; POLI inh: 40µM; POLH inh: inconclusive; WRN helicase inh: 8.9µM; FEN1 inh-1: inconclusive; FEN1 inh-2: 85

How did CN(C)N=Nc1ccc(/C=C2\C=Cc3ccccc32)cc1 do in these assays?
Pol kappa inh: inactive; POLI inh: inactive; FEN1 inh-1: inactive

How did CN(C)CCCN1C(=O)c2cccc3c([N+](=O)[O-])ccc(c23)C1=O do in these assays?
Pol kappa inh: inactive; Pol beta inh: inconclusive; POLI inh: inconclusive; POLH inh: inactive; WRN helicase inh: inactive; FEN1 inh-1: 50µM; FEN1 inh-2: 34
